Structures can show the parent of a compound that is named as a salt. ± gives the standard deviation or the standard deviation of the averaged measurements.
Key:
Details in all cases: 25 µM; exposure: 24-48 hpf
[1] = tested on: Danio rerio Tg(wt1b:EGFP) embryo, pronephros; experiment: glomerular separation, fold change vs DMSO control; higher = glomeruli further apart (abnormal)
Procedure, shortened: (§1)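 Distances and angles describing the pronephros were computed by a Fiji macro from 16 reference points set manually on maximum projections of dorsal images. These images came from dechorionated Tg(wt1b:EGFP) zebrafish embryos held in agarose-filled 96-well plates after exposure to 25 μM compound in 0.5% DMSO, in HEPES-buffered E3 with 0.003% PTU, from 24 to 48 hpf at 28.5°C. Any value more than 2 SD from the feature mean was excluded. Features are stated as fold change relative to the mean of same-day DMSO-treated embryos.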

[2] = tested on: Danio rerio Tg(wt1b:EGFP) embryo, pronephros; experiment: glomerular width (mean of left and right), fold change vs DMSO control; higher = wider glomerulus
Procedure, shortened: as §1

[3] = tested on: Danio rerio Tg(wt1b:EGFP) embryo, pronephros; experiment: fraction of imaged embryos annotated as normal kidney; higher = less nephrotoxic; extreme values may be limits of the assay
Procedure, shortened: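 The value given is the share of embryos in each treatment scored as having a normal kidney. To obtain it, dechorionated Tg(wt1b:EGFP) zebrafish embryos were treated from 24 to 48 hpf at 28.5°C with 25 μM compound in 0.5% DMSO, in 5 mM HEPES-buffered E3 with 0.003% PTU. Pronephroi were imaged by widefield fluorescence (470 nm, 10 z-slices), and every embryo was annotated by hand from maximum projections.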

[4] = tested on: Danio rerio Tg(wt1b:EGFP) embryo, pronephros; experiment: pronephric angle neck segment to proximal convoluted tubule (mean of left and right), fold change vs DMSO control; higher = larger pronephric angle
Procedure, shortened: as §1

With `CCCCNc1ccc(C(=O)OCCN(C)C)cc1` the glomerular separation [1] was 1.01 ± 0.33, the glomerular width [2] was 0.959 ± 0.096 and the “fraction of imaged embryos annotated as normal kidney” value (shortened to “fraction of imaged embryos annotated”) [3] was 0.833. The “pronephric angle neck segment” value [4] was 1.057 ± 0.0014.

For `Cc1ccc(NC(=O)c2ccc(CN3CCN(C)CC3)cc2)cc1Nc1nccc(-c2cccnc2)n1` [Imatinib], the glomerular separation [1] was 1.09 ± 0.42, the glomerular width [2] was 0.9892 ± 0.0063 and the “fraction of imaged embryos annotated” value [3] was 1. For the same molecule, the “pronephric angle neck segment” value [4] was 1.01 ± 0.018.

With `CCOc1ccc(Cc2nccc3cc(OCC)c(OCC)cc23)cc1OCC` [Ethaverine hydrochloride] the glomerular separation [1] was 0.975 ± 0.28, the glomerular width [2] was 1.1 ± 0.081 and the “fraction of imaged embryos annotated” value [3] was 0.583. The “pronephric angle neck segment” value [4] was 0.989 ± 0.061.

For `CC(C)[N+](C)(CCOC(=O)C1c2ccccc2Oc2ccccc21)C(C)C` [Propantheline bromide], the glomerular separation [1] was 1.29 ± 0.47, the glomerular width [2] was 0.966 ± 0.062 and the “fraction of imaged embryos annotated” value [3] was 0.667. For the same molecule, the “pronephric angle neck segment” value [4] was 0.942 ± 0.01.

In the case of `CN1CCCC(n2nc(Cc3ccc(Cl)cc3)c3ccccc3c2=O)CC1` (stereo not drawn) [Azelastine hydrochloride], the glomerular separation [1] is reported as 0.737 ± 0.21, the glomerular width [2] is reported as 0.885 ± 0.04 and the “fraction of imaged embryos annotated” value [3] is reported as 1. The “pronephric angle neck segment” value [4] was 1.11 ± 0.024.

`Nc1nc(=S)c2ncn([C@@H]3O[C@H](CO)[C@@H](O)[C@H]3O)c2[nH]1` [Thioguanosine] was tested, and the glomerular separation [1] was 1.01 ± 0.38, the glomerular width [2] was 1.02 ± 0.012 and the “fraction of imaged embryos annotated” value [3] was 0.917. For the same molecule, the “pronephric angle neck segment” value [4] was 1.03 ± 0.036.

For `CSc1ccc2c(c1)C(N1CCN(C)CC1)Cc1ccccc1S2` (stereo not drawn) [Methiothepin maleate], the glomerular separation [1] was 1.06 ± 0.38, the glomerular width [2] was 1.01 ± 0.045 and the “fraction of imaged embryos annotated” value [3] was 0.833. For the same molecule, the “pronephric angle neck segment” value [4] was 0.976 ± 0.034.

From the supplement of paper PMC7366291
